Experimental findings from PubChem BioAssay (NCI) are described below.

This is part of a sample that, as a whole, favours compounds with a hit. Of some 83,000 tested, about 20% had one in any assay.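 Compound tested at a single concentration for 48 hours in 96-well plates; a percent growth value below 10 was scored as active.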 Values without a mark were called inactive. Calls of active or inactive are those of the source.

Among the test systems are SR leukemia; RPMI-8226 leukemia; OVCAR-8 ovarian; OVCAR-5 ovarian; OVCAR-4 ovarian; SK-OV-3 ovarian; IGROV1 ovarian; OVCAR-3 ovarian; HS 578T breast; NCI/ADR-RES ovarian; T-47D breast; BT-549 breast; MDA-MB-435 melanoma; SW-620 colon; MCF7 breast; HCT-116 colon; HCC-2998 colon; KM12 colon.
What all share (experiment): NCI-60 one-dose screen, 48 h (100 = growth as untreated, 0 = no growth, -100 = all killed)
Common to all, as to conditions: 10 µM unless noted

On to `C#CCOc1cccc(/C(N)=N/C(N)=N/c2nc3ccccc3s2)c1`, for which the growth in the experiment with SR leukemia is 34.5%; with RPMI-8226 leukemia it was 83.2%; in the experiment on OVCAR-8 ovarian it was 67.9%; in the experiment on OVCAR-5 ovarian, 111%; with OVCAR-4 ovarian it was 102%; in the experiment with SK-OV-3 ovarian, 133%. Further, the growth is 65.7% with IGROV1 ovarian; 104% with OVCAR-3 ovarian; 108% in the experiment on HS 578T breast; 59.1% with NCI/ADR-RES ovarian; 72.3% with T-47D breast; 91.7% in the experiment on BT-549 breast. The growth was 104% in the experiment with MDA-MB-435 melanoma; 105% in the experiment on SW-620 colon; 74.2% in the experiment with MCF7 breast; 80.4% in the experiment on HCT-116 colon; 109% in the experiment with HCC-2998 colon; 78.7% in the experiment on KM12 colon.

With `COc1ccc(C(=O)c2c(N)c(C#N)cn2-c2ccc(Cl)cc2Cl)cc1`, the growth with SR leukemia is 92.1%; in the experiment on RPMI-8226 leukemia, 101%; in the experiment with OVCAR-8 ovarian, 94.6%; in the experiment on OVCAR-5 ovarian, 93.9%; with OVCAR-4 ovarian it was 103%; with SK-OV-3 ovarian it was 117%. Besides, the growth is 101% in the experiment with IGROV1 ovarian; 106% with OVCAR-3 ovarian; 90.9% with HS 578T breast; 86.7% in the experiment on NCI/ADR-RES ovarian; 92.9% with T-47D breast; 111% in the experiment with BT-549 breast. The growth with MDA-MB-435 melanoma was 97.4%; in the experiment with SW-620 colon, 98.3%; with MCF7 breast, 99.4%; in the experiment with HCT-116 colon it was 97.7%; in the experiment with HCC-2998 colon it was 103%; in the experiment on KM12 colon it was 102%.

As for `COc1cc2oc(-c3cccc(NC(=O)c4cccc([N+](=O)[O-])c4)c3)cc(=O)c2c(OC)c1OC`, the growth in the experiment on SR leukemia was 55.2%; in the experiment on RPMI-8226 leukemia, 48.8%; in the experiment on OVCAR-8 ovarian it was 6.56% (active); in the experiment on OVCAR-5 ovarian it was 72.1%; in the experiment with OVCAR-4 ovarian it was 37.6%; with SK-OV-3 ovarian, 85.9%. Also, the growth with IGROV1 ovarian is 64.6%; with OVCAR-3 ovarian, 59%; in the experiment on HS 578T breast it was -10.3% (active); in the experiment with NCI/ADR-RES ovarian it was 34.6%; with T-47D breast, 54.3%; in the experiment on BT-549 breast, 59.8%. Besides, the growth in the experiment on MDA-MB-435 melanoma is 53.3%; with SW-620 colon, 70.9%; with MCF7 breast, 42.9%; in the experiment on HCT-116 colon, 33.5%; in the experiment with HCC-2998 colon, 93.6%; in the experiment on KM12 colon, 76.4%.

Turning to `CC1CC(=O)C2=C(C1)Nc1ccc(Br)cc1CC2c1c[nH]c2ccc(Br)cc12` (configuration not stated), the growth in the experiment with SR leukemia is 29.7%; in the experiment with RPMI-8226 leukemia, 42.8%; with OVCAR-8 ovarian, 66.2%; with OVCAR-5 ovarian it was 82%; in the experiment on OVCAR-4 ovarian, 74.4%; in the experiment with SK-OV-3 ovarian, 77.3%. Further, the growth was 32.9% with IGROV1 ovarian; 42.1% in the experiment on OVCAR-3 ovarian; 58% with HS 578T breast; 26.6% in the experiment with NCI/ADR-RES ovarian; 33.4% in the experiment with T-47D breast; 64.9% with BT-549 breast. In addition, the growth in the experiment with MDA-MB-435 melanoma is -18.5% (active); in the experiment with SW-620 colon, 33.5%; in the experiment with MCF7 breast it was 16.7%; with HCT-116 colon, 24.2%; with HCC-2998 colon it was 69.6%; in the experiment with KM12 colon it was 28.1%.

With `COc1cc(-c2nc(-c3ccccc3)[nH]c2-c2ccnc(NCCCNS(=O)(=O)c3cccc(F)c3)n2)ccc1F`, the growth was 77.1% in the experiment on SR leukemia; 62.4% in the experiment with RPMI-8226 leukemia; 86% with OVCAR-8 ovarian; 118% in the experiment with OVCAR-5 ovarian; 104% with OVCAR-4 ovarian; 136% in the experiment on SK-OV-3 ovarian. Moreover, the growth in the experiment on IGROV1 ovarian was -69.7% (active); in the experiment on OVCAR-3 ovarian it was 109%; with HS 578T breast it was 103%; in the experiment on NCI/ADR-RES ovarian, 92.1%; in the experiment on T-47D breast it was 66.5%; in the experiment with BT-549 breast, 128%. For the same compound, the growth in the experiment with MDA-MB-435 melanoma was 82%; with SW-620 colon, 106%; in the experiment with MCF7 breast it was 83.1%; with HCT-116 colon, 75.1%; in the experiment on HCC-2998 colon, 142%; with KM12 colon, 85.8%.

As for `CCC(=C(c1ccc(OCCN2CCCCCC2)cc1)c1ccc(OCCN2CCCCCC2)cc1)c1ccc(Cl)cc1`, the growth was -5.89% (active) in the experiment on SR leukemia; -29.7% (active) in the experiment with RPMI-8226 leukemia; 2.46% (active) in the experiment with OVCAR-8 ovarian; 58.3% in the experiment on OVCAR-5 ovarian; 47.2% in the experiment on OVCAR-4 ovarian; 96.7% with SK-OV-3 ovarian. Further, the growth in the experiment on IGROV1 ovarian is 2.76% (active); in the experiment with OVCAR-3 ovarian it was 30.8%; in the experiment on HS 578T breast, -51% (active); in the experiment with NCI/ADR-RES ovarian, 29.4%; with T-47D breast it was 27.1%; in the experiment with BT-549 breast it was 86.2%. Further, the growth is -85.8% (active) in the experiment with MDA-MB-435 melanoma; -49.2% (active) in the experiment on SW-620 colon; -63.7% (active) with MCF7 breast; -88.9% (active) with HCT-116 colon; -86% (active) in the experiment with HCC-2998 colon; 4.43% (active) in the experiment on KM12 colon.

Turning to `C#C[C@]1(O)CC[C@H]2[C@@H]3CC=C4c5sc(Nc6cc(C)cc(C)c6)nc5CC[C@]4(C)[C@H]3CC[C@@]21C`, the growth in the experiment on SR leukemia is 11.6%; in the experiment on RPMI-8226 leukemia, -27.3% (active); with OVCAR-8 ovarian it was 53%; in the experiment on OVCAR-5 ovarian it was 54.5%; in the experiment with OVCAR-4 ovarian it was 47.7%; with SK-OV-3 ovarian, -38.7% (active). Also, the growth was 46.8% in the experiment with IGROV1 ovarian; 48.9% with OVCAR-3 ovarian; -10.8% (active) in the experiment on HS 578T breast; 47.7% in the experiment with NCI/ADR-RES ovarian; 33.8% in the experiment on T-47D breast; -4.65% (active) in the experiment with BT-549 breast. Further, the growth with MDA-MB-435 melanoma was 20.7%; with SW-620 colon, -20.1% (active); in the experiment on MCF7 breast it was -52.5% (active); in the experiment on HCT-116 colon it was 12.5%; with HCC-2998 colon, 40.2%; in the experiment with KM12 colon, -7.08% (active).

With `CCOC(=O)c1cccc(NC2=C(Cl)C(=O)C(C)=C(C)C2=O)c1`, the growth is 27.7% with SR leukemia; 26.8% in the experiment on RPMI-8226 leukemia; 98.8% in the experiment with OVCAR-8 ovarian; 105% with OVCAR-5 ovarian; -4.17% (active) with OVCAR-4 ovarian; 107% in the experiment on SK-OV-3 ovarian. Moreover, the growth in the experiment on IGROV1 ovarian is 32.2%; in the experiment with OVCAR-3 ovarian, 99.8%; with HS 578T breast, 95.9%; in the experiment on NCI/ADR-RES ovarian it was 102%; in the experiment with T-47D breast it was -37.5% (active); in the experiment on BT-549 breast, 131%. Further, the growth with MDA-MB-435 melanoma is 104%; with SW-620 colon, 100%; in the experiment with MCF7 breast, 84.7%; in the experiment on HCT-116 colon, 84.9%; with HCC-2998 colon, 111%; in the experiment on KM12 colon, 89.6%.

`NS(=O)(=O)c1nnc(/N=C/c2c(O)[nH]c3ccccc23)s1`: the growth in the experiment on SR leukemia was 98.3%; with RPMI-8226 leukemia, 109%; with OVCAR-8 ovarian, 99.9%; in the experiment with OVCAR-5 ovarian, 121%; in the experiment with OVCAR-4 ovarian, 98.5%; in the experiment on SK-OV-3 ovarian, 99.5%. Also, the growth in the experiment on IGROV1 ovarian is 76.5%; in the experiment on OVCAR-3 ovarian, 107%; in the experiment on HS 578T breast, 102%; with NCI/ADR-RES ovarian, 107%; with T-47D breast it was 85.2%; in the experiment on BT-549 breast it was 98.8%. In addition, the growth is 103% in the experiment with MDA-MB-435 melanoma; 106% in the experiment with SW-620 colon; 87.6% in the experiment on MCF7 breast; 94.5% in the experiment on HCT-116 colon; 107% with HCC-2998 colon; 95.4% in the experiment with KM12 colon.
